# Measured values published in article PMC7862700, “An all-to-all approach to the identification of sequence-specific readers for epigenetic DNA modifications on cytosine”.
# What was measured:
# Experiment in all cases: DAPPL (digital affinity profiling via proximity ligation, sequencing); 10 mM Tris-HCl pH 7.5, 50 mM NaCl, 1 mM DTT, 4% glycerol, room temperature, 30 min; GST-TFs on glutathione beads, 16-mer random dsDNA library, 0.1% formaldehyde crosslink after washing; high values mean tight binding
# FLI1 = target: T1, FLI1 (Homo sapiens, UniProt Q01543 1-452); settings: protein: recombinant; tags: N-terminal GST; dsDNA, one strand shown
# T1 sequence: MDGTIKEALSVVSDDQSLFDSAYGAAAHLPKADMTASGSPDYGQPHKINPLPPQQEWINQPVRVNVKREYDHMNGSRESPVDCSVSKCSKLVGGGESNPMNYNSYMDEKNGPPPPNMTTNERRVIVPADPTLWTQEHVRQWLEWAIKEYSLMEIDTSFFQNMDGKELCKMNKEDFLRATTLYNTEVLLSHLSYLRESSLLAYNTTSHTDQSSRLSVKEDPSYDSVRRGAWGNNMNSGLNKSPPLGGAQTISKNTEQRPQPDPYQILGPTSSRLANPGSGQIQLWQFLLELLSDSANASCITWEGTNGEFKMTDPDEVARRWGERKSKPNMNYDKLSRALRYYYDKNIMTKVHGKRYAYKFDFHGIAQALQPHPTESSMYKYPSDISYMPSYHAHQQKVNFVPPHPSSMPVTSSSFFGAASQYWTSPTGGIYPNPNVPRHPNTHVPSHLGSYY
# Method in brief: (§1)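 A tag-only sample was pooled with DNA-barcoded human transcription factors that had been expressed in yeast as GST fusions and captured on glutathione beads. The pools were incubated for 30 min at room temperature with 200 nmole of a random double-stranded 16-mer DNA library in Tris/NaCl/DTT/glycerol buffer, then washed, crosslinked with 0.1% formaldehyde, proximity-ligated (BsaI/T4 ligase, 1 h, 37 °C), PCR-amplified and sequenced on an Illumina NextSeq500. Binding signal is each hexamer's read frequency for a factor divided by its frequency for the tag-only sample.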
# ELK1 = target: T2, ELK1 (Homo sapiens, UniProt P19419 1-428); settings: protein: recombinant; tags: N-terminal GST; dsDNA, one strand shown
# T2 sequence: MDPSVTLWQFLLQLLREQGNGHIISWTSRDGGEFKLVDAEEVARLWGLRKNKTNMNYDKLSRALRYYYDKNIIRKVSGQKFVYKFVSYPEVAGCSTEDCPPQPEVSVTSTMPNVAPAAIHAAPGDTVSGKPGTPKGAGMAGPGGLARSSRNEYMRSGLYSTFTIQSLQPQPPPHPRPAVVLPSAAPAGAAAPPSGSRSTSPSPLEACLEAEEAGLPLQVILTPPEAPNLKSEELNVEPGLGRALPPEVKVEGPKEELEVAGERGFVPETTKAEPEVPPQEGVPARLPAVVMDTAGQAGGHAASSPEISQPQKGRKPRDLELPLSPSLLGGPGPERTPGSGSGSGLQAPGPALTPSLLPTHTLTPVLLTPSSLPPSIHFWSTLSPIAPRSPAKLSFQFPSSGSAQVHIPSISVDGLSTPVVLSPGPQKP
# Method in brief: as §1
# GABPA = target: T3, GABPA (Homo sapiens, UniProt Q06546 1-454); settings: protein: recombinant; tags: N-terminal GST; dsDNA, one strand shown
# T3 sequence: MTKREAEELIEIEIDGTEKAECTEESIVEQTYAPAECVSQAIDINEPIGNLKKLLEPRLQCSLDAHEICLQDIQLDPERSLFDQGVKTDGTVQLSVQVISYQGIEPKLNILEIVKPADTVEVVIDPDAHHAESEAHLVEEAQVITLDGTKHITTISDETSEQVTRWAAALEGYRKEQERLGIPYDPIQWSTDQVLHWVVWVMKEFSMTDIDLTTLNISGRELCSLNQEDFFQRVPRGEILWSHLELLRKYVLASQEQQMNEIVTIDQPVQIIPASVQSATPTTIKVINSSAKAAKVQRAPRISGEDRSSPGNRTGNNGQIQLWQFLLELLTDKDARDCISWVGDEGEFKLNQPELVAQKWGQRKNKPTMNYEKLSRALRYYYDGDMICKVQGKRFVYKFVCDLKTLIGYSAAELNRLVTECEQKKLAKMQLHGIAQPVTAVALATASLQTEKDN
# Method in brief: as §1
# ERG = target: T4, ERG (Homo sapiens, UniProt P11308 1-479); settings: protein: recombinant; tags: N-terminal GST; dsDNA, one strand shown
# T4 sequence: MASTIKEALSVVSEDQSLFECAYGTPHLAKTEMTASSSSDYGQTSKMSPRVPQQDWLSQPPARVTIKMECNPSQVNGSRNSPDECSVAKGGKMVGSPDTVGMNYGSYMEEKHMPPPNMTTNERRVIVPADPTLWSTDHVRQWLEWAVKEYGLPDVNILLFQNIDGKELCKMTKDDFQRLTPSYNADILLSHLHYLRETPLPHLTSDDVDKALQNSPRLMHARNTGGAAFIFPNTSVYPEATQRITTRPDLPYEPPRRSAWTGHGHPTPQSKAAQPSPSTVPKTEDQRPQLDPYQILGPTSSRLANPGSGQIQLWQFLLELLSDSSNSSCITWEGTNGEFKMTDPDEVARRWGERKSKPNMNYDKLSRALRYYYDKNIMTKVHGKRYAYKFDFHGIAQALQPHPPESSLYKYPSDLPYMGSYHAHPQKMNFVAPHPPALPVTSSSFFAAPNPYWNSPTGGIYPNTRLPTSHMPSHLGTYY
# Method in brief: as §1
# ELF1 = ELF1 (Homo sapiens, UniProt P32519 1-619); settings: protein: recombinant; tags: N-terminal GST; dsDNA, one strand shown
# Method in brief: as §1
# EHF = target: T5, EHF (Homo sapiens, UniProt Q9NZC4 1-300); settings: protein: recombinant; tags: N-terminal GST; dsDNA, one strand shown
# T5 sequence: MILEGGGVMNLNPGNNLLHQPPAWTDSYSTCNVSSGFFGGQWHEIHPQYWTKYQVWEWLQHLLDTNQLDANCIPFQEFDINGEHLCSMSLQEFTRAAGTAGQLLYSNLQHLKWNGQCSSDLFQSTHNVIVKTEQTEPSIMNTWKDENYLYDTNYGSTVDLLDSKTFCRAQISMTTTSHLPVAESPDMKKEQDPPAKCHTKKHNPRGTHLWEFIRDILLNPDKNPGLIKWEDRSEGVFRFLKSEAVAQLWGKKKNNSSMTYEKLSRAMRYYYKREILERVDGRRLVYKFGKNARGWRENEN
# Method in brief: as §1
# SPI1 = SPI1 (Homo sapiens, UniProt P17947 1-270); settings: protein: recombinant; tags: N-terminal GST; dsDNA, one strand shown
# Method in brief: as §1
# SPIB = SPIB (Homo sapiens, UniProt Q01892 1-262); settings: protein: recombinant; tags: N-terminal GST; dsDNA, one strand shown
# Method in brief: as §1
# ELK3 = target: T6, ELK3 (Homo sapiens, UniProt P41970 1-407); settings: protein: recombinant; tags: N-terminal GST; dsDNA, one strand shown
# T6 sequence: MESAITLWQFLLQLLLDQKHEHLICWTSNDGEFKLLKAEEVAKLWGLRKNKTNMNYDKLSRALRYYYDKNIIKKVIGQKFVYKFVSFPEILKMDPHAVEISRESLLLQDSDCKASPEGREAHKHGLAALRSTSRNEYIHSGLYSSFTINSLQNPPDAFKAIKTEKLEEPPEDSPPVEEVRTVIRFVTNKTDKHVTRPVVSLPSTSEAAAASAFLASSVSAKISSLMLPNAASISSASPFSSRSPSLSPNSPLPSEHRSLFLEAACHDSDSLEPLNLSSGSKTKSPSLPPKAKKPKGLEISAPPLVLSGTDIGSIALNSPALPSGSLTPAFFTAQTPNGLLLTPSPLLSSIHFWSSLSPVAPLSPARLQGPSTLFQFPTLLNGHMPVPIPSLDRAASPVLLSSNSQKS
# Method in brief: as §1
# FEV = target: T7, FEV (Homo sapiens, UniProt Q99581 1-238); settings: protein: recombinant; tags: N-terminal GST; dsDNA, one strand shown
# T7 sequence: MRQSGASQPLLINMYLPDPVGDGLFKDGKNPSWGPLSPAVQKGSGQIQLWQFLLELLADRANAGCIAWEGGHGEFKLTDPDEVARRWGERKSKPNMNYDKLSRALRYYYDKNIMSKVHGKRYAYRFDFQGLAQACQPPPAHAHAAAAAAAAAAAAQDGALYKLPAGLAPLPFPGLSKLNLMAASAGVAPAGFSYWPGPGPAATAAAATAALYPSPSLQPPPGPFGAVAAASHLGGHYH
# Method in brief: as §1
# ETV5 = ETV5 (Homo sapiens, UniProt P41161 1-510); settings: protein: recombinant; tags: N-terminal GST; dsDNA, one strand shown
# Method in brief: as §1
# HSF1 = HSF1 (Homo sapiens, UniProt Q00613 1-529); settings: protein: recombinant; tags: N-terminal GST; chain copies: 3; dsDNA, one strand shown
# Method in brief: as §1
# SPIC = target: T8, SPIC (Homo sapiens, UniProt Q8N5J4 1-248); settings: protein: recombinant; tags: N-terminal GST; dsDNA, one strand shown
# T8 sequence: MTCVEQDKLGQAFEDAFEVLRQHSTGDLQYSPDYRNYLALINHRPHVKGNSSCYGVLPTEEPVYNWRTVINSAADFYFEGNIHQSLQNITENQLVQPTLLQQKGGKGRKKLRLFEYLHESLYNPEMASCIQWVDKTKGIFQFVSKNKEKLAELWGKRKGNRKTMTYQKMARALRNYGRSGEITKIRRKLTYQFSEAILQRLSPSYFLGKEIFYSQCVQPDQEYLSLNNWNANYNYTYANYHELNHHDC
# Method in brief: as §1
# ELF4 = ELF4 (Homo sapiens, UniProt Q99607 1-663); settings: protein: recombinant; tags: N-terminal GST; dsDNA, one strand shown
# Method in brief: as §1
# ELK4 = target: T9, ELK4 (Homo sapiens, UniProt P28324-2 1-405); settings: protein: recombinant; tags: N-terminal GST; dsDNA, one strand shown
# T9 sequence: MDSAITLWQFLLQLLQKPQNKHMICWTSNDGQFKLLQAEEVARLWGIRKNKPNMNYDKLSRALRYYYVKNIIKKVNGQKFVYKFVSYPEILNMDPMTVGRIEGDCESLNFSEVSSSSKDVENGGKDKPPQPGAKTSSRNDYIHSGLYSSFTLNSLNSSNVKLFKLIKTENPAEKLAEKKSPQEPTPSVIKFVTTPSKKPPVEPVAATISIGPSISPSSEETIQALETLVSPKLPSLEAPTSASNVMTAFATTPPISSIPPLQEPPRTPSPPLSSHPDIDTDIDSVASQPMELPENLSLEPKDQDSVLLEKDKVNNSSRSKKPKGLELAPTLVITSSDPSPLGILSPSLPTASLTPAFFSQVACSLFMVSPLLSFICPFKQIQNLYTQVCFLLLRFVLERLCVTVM
# Method in brief: as §1
# ETV2 = target: T10, ETV2 (Homo sapiens, UniProt O00321 1-342); settings: protein: recombinant; tags: N-terminal GST; dsDNA, one strand shown
# T10 sequence: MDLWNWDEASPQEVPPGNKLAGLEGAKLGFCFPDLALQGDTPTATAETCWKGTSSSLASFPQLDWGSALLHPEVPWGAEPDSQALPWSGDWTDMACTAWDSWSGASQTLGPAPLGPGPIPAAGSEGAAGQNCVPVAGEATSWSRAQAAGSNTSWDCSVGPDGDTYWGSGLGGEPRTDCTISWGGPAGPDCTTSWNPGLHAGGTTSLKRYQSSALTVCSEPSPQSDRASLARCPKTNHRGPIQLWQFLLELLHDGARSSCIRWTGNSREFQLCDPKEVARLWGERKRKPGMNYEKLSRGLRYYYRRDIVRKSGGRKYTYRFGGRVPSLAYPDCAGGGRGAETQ
# Method in brief: as §1
# ELF3 = target: T11, ELF3 (Homo sapiens, UniProt P78545 1-371); settings: protein: recombinant; tags: N-terminal GST; dsDNA, one strand shown
# T11 sequence: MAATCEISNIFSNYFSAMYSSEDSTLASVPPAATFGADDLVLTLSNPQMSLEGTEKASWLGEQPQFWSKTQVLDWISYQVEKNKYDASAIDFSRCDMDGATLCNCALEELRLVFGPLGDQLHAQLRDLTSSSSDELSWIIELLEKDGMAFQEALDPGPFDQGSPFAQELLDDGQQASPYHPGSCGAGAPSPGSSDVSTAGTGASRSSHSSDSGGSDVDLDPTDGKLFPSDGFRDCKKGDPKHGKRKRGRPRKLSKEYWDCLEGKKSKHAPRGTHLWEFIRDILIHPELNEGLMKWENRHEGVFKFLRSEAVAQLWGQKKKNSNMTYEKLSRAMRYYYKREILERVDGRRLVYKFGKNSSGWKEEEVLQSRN
# Method in brief: as §1
# CRX = CRX (Homo sapiens, UniProt O43186 1-299); settings: protein: recombinant; tags: N-terminal GST; dsDNA, one strand shown
# Method in brief: as §1
# ETV1 = ETV1 (Homo sapiens, UniProt P50549 1-477); settings: protein: recombinant; tags: N-terminal GST; dsDNA, one strand shown
# Method in brief: as §1
# Sequence of ETV5 (P41161 whole entry): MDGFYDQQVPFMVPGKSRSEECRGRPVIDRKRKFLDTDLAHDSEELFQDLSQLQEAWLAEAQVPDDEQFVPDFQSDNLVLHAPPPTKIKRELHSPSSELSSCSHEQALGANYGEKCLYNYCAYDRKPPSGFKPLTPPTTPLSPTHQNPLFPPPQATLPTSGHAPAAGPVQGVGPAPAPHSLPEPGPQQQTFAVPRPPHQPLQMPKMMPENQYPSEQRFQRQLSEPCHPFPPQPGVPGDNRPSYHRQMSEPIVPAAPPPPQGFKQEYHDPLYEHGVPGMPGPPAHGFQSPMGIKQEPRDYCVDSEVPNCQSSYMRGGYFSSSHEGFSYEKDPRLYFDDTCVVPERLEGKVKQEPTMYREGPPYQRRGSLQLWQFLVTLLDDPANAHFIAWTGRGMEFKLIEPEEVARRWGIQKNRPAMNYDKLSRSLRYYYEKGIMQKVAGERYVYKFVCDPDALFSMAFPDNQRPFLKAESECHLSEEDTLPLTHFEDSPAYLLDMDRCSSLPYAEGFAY
# Sequence of ETV1 (P50549 whole entry): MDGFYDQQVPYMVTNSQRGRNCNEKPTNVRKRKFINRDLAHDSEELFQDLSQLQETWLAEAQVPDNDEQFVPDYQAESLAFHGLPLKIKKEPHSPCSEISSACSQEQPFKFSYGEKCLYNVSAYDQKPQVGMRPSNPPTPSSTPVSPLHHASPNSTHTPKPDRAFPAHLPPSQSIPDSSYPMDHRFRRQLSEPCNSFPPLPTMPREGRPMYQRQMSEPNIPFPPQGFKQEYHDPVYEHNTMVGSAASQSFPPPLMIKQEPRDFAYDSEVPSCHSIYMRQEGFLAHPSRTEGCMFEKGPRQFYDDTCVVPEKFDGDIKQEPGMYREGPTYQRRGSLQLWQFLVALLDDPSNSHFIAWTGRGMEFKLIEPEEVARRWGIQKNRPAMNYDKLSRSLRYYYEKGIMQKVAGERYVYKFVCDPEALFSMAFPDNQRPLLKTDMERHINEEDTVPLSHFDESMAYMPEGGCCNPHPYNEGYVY
# Sequence of SPIB (Q01892 whole entry): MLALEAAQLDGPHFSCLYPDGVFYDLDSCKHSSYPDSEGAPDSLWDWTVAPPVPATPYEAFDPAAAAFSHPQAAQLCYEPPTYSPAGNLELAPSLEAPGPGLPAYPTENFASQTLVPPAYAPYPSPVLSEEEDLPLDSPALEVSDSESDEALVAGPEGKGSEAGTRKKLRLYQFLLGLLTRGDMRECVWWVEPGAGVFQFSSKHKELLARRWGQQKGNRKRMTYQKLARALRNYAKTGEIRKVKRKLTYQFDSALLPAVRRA
# Sequence of ELF1 (P32519 whole entry): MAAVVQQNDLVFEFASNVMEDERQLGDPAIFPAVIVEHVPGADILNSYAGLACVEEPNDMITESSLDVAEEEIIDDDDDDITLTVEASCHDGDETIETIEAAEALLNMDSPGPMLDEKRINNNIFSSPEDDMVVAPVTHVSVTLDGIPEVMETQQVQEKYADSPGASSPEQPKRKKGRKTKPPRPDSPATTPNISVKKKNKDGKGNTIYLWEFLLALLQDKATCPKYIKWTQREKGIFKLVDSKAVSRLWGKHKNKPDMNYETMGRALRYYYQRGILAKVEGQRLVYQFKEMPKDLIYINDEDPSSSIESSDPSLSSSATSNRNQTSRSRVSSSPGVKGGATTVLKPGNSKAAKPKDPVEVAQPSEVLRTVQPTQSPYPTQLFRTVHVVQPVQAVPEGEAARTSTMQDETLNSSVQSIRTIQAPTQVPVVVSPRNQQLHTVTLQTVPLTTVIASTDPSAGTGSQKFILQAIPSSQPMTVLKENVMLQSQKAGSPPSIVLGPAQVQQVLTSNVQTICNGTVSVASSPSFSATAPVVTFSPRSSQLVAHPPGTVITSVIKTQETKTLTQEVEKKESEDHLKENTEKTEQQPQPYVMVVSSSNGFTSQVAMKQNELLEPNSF
# Sequence of HSF1 (Q00613 whole entry): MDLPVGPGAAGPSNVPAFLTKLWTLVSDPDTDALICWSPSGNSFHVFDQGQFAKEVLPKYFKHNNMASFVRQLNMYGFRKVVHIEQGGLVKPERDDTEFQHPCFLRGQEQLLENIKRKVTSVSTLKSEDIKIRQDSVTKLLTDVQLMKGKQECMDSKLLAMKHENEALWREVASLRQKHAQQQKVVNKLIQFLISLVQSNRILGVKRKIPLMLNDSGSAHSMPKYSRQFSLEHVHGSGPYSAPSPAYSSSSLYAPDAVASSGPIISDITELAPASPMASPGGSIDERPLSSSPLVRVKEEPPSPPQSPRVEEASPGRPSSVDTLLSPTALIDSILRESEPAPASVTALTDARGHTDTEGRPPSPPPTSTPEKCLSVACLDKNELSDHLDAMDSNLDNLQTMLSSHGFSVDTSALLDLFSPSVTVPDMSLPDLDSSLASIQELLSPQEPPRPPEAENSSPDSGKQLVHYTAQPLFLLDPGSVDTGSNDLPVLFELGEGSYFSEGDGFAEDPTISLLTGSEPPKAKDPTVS
# Sequence of CRX (O43186 whole entry): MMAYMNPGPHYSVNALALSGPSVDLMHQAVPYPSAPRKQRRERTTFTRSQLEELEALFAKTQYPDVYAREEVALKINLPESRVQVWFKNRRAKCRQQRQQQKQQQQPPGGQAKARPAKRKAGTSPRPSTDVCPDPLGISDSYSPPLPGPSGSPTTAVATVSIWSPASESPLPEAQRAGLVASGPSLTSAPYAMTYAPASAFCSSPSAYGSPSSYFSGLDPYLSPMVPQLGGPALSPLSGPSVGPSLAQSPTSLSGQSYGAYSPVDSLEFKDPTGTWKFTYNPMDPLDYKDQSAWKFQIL
# Sequence of ELF4 (Q99607 whole entry): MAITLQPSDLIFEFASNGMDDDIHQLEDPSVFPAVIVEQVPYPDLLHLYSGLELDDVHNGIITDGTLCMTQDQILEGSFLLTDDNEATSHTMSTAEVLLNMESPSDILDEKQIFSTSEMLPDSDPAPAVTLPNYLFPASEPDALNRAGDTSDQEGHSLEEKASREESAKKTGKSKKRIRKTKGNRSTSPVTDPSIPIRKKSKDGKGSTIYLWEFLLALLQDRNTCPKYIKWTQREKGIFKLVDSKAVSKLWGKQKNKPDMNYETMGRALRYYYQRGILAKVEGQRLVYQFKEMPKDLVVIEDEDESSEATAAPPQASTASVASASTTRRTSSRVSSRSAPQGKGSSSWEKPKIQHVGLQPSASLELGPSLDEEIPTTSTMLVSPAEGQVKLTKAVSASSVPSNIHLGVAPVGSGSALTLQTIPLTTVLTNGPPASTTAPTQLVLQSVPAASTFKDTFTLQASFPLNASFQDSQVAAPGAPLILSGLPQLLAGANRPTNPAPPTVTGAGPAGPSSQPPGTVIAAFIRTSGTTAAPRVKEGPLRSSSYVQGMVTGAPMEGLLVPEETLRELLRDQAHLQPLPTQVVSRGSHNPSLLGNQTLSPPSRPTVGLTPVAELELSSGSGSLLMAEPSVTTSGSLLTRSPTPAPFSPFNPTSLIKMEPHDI
sequence,measurement,setting,value
AAGATA,binding signal,FLI1,"1.07 fold enrichment (6-mer frequency, TF over GST control)"
same,binding signal,ELK1,"1.15 fold enrichment (6-mer frequency, TF over GST control)"
same,binding signal,GABPA,"1.14 fold enrichment (6-mer frequency, TF over GST control)"
same,binding signal,ERG,"1.17 fold enrichment (6-mer frequency, TF over GST control)"
same,binding signal,ELF1,"1.14 fold enrichment (6-mer frequency, TF over GST control)"
same,binding signal,EHF,"1.18 fold enrichment (6-mer frequency, TF over GST control)"
same,binding signal,SPI1,"1.08 fold enrichment (6-mer frequency, TF over GST control)"
same,binding signal,SPIB,"1.12 fold enrichment (6-mer frequency, TF over GST control)"
same,binding signal,ELK3,"1.23 fold enrichment (6-mer frequency, TF over GST control)"
same,binding signal,FEV,"1.08 fold enrichment (6-mer frequency, TF over GST control)"
same,binding signal,ETV5,"1.14 fold enrichment (6-mer frequency, TF over GST control)"
same,binding signal,HSF1,"1.33 fold enrichment (6-mer frequency, TF over GST control)"
same,binding signal,SPIC,"1.06 fold enrichment (6-mer frequency, TF over GST control)"
same,binding signal,ELF4,"1.16 fold enrichment (6-mer frequency, TF over GST control)"
same,binding signal,ELK4,"1.12 fold enrichment (6-mer frequency, TF over GST control)"
same,binding signal,ETV2,"1.16 fold enrichment (6-mer frequency, TF over GST control)"
same,binding signal,ELF3,"1.03 fold enrichment (6-mer frequency, TF over GST control)"
same,binding signal,CRX,"1.53 fold enrichment (6-mer frequency, TF over GST control)"
same,binding signal,ETV1,"1.2 fold enrichment (6-mer frequency, TF over GST control)"
